Source: PubChem BioAssay (National Center for Advancing Translational Sciences (NCATS))
ELG1 genotox – inducers of genotoxicity in HEK293T ELG1-luciferase cells; HEK293T ELG1-luciferase reporter, luminescence, 16 h; Potency, µM (top dose mostly 46 µM), for inactives: at the top dose activity change, positive = activation, usual class: activators; 1.3% of 330,000 active; note: % of control where 0% means no effect; nearly all actives have a fitted effect of over 60% in size
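ELG1-luciferase HEK293T cells, 2,000/well; compound pinned in; 16 hr, 37 °C, 5% CO2; ONE-Glo, 30 min RT; luminescence on CCD imager.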
SMN2 splice up – enhancers of SMN2 splice variant expression; AID 1458; Potency, µM (series often up to 46.1 µM), for the others: top-dose activity change, positive = activation, actives largely listed as activators; 2.8% of 210,000 active; HEK293 SMN2-luciferase splicing reporter, luminescence, 30-36 h; note: % of control where 0% means no effect; nearly all actives have a fitted effect of over 55% in size
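qHTS luciferase splicing reporter: luminescence rises when SMN2 exon 7 is included in transfected HEK293 cells. Compound exposure lasted 30-36 h at 37C, with 4.5 mM final sodium butyrate as control, followed by a ONE-Glo read.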
Luc counter – Kinase-Glo luciferase inhibition (counter-screen); Kinase-Glo luciferase, ATP luminescence, 8 min; 0.28% of 200,000 active; Q27757; Potency, µM (highest dose often 38.3 µM), for the others: at the highest dose activity change, negative = inhibition, hits mostly inhibitors; note: % is set by controls: 0 for no effect and ±100 for the full control effect; nearly all actives have a fitted effect of over 60% in size
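Substrate mix (final 50 mM imidazole pH 7.2, 50 mM KCl, 7 mM MgCl2, 10 uM ATP, 0.01% Tween 20, 0.05% BSA) plus pin-tool compound, then Kinase-Glo detection mix; 8 min ambient, luminescence read.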
NPC1 prom act – activators of NPC1 promoter | 2.4% of 320,000 active | Potency, µM (highest dose often 9.22 µM), inactives show top-dose activation, most hits filed as activators | Huh7 NPC1 promoter luciferase reporter, 24 h; note: % of control where 0% means no effect; nearly all actives have a fitted effect of over 60% in size
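Quantitative HTS used a cell-based reporter: Huh7 cells stably bearing the NPC1 promoter upstream of luciferase were treated with compounds for 24 h, and promoter activation was read as luminescence.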
Rab9 promoter act – activators of Rab9 promoter | Huh7 Rab9 promoter-luciferase reporter, luminescence, 24 h | Potency, µM (doses to about 9.22 µM), for inactives: top-dose activation, negative = inhibition, most hits filed as activators | 2.8% of 320,000 active; note: % of control where 0% means no effect; nearly all actives have a fitted effect of over 60% in size
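Cells were plated at 1500 per well in reduced-serum medium with 10% FBS and left 2 h. Compound in DMSO was then added for 24 h at 37 °C. Reporter signal was read by luminescence after 10 min with luciferase detection reagent.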
FLuc modulator – inhibits or activates purified firefly luciferase, miR-21 counter-screen | 6.9% of 360,000 active | Potency, µM (highest dose often 57.5 µM), for inactives: at the highest dose activity change, negative = inhibition, usual class: inhibitors | purified FLuc, Km substrates, luminescence inhibition | P08659;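 note: plate controls were vehicle for no effect and reference inhibitor for full effect; nearly all actives have a fitted effect of over 55% in size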
Target sequence (P08659 whole entry, looked up): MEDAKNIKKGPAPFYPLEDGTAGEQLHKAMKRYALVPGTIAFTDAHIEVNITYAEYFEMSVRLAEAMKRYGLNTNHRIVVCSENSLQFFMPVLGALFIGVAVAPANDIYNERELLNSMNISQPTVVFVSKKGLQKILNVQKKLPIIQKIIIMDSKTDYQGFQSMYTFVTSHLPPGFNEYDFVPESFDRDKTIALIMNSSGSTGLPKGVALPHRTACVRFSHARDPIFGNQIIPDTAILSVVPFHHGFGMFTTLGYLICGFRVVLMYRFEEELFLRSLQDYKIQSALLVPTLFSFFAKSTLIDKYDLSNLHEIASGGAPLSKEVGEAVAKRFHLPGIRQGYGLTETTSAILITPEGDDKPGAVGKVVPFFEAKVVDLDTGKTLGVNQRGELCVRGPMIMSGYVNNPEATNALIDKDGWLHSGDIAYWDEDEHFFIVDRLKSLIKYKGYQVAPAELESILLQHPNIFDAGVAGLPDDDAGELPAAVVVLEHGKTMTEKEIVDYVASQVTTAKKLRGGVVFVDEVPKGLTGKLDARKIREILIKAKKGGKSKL
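Biochemical qHTS of compounds, final roughly 60 µM downward over six points, against 10 nM purified firefly luciferase using Km concentrations of substrates (10 uM D-luciferin, 10 uM ATP) in Tris acetate pH 7.5 buffer; luminescence output.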
Numbers without * were called inactive; ? = inconclusive; / = not tested or not shown; [ ] = remark or other dose. Compounds with a hit are over-represented: about 7.3% of the library has one in this group of screens. Calls come from the whole dose curve; as a rule, active = well fitted curve in the direction sought with a large enough effect; inconclusive = small, poorly fitted or top-dose-only effect, or another doubt; inactive = no such curve, though single readings can be large; an effect the other way counts as inactive or inconclusive. Potency is the fitted concentration of half-maximal effect.

SMILES	ELG1 genotox	SMN2 splice up	Luc counter	NPC1 prom act	Rab9 promoter act	FLuc modulator
CC(C)CC1N=C2c3ccccc3N=C(SCC(=O)NCCc3ccc(Cl)cc3)N2C1=O (configuration not stated)	/	/	/	/	/	0%
Cc1ccc(NC(=O)N2CCC(n3c(C)nc4cccnc43)CC2)c(Cl)c1	/	/	/	/	/	0%
CCC(C)C(NC(=O)c1ccc(Cl)cc1Cl)C(=O)O (configuration not stated)	0%	15%	0%	1%	-6%	19µM*
O=C(N/N=C/c1ccccn1)c1ccc(Br)o1	5%	-12%	-8%	-4%	0%	-22%
O=C(Oc1ccc2c(c1)OCO2)c1ccc(F)cc1Cl	6%	-12%	?	4%	?	2.7µM*
O=C(Nc1nnc(-c2cccnc2)s1)c1cccs1	?	/	/	?	29%	12µM*
CCc1cc2c(=O)n(-c3ccc(Br)cc3)cnc2s1	?	5µM*	-4%	2.5µM*	2.5µM*	?
COCCn1c(C)cc(C(=O)COC(=O)c2ccc3c(c2)NC(=O)CS3)c1C	1%	7%	1%	0%	1%	13µM*
Cc1c(CCC(=O)NCCCCCC(=O)O)c(=O)oc2c(C)c3oc4c(c3cc12)CCCC4	4%	/	/	1%	-3%	?
CC1Cc2cc(/C(O)=C3/C(=O)C(=O)N(CCN4CCOCC4)C3c3cccc(O)c3)ccc2O1 (configuration not stated)	25%	6%	-2%	-2%	0%	21µM*
Cn1nccc1C(=O)Oc1cccc(/C=N/NC(=O)c2ccccc2O)c1	?	/	/	-1%	9%	9.5µM*
CN(C)S(=O)(=O)c1ccc(NC(=O)c2ccc3ncsc3c2)cc1	?	/	/	24%	15%	?
CCN(Cc1ccccc1)C(=O)Cn1c(=O)n(-c2ccccc2)c(=O)c2c1c1cc(C)ccc1n2C	/	/	/	/	/	-2%
Cc1ccccc1-c1noc(-c2cc(-c3ccc(F)cc3)n[nH]2)n1	/	/	/	/	/	6%
CC1CCC(NC(=O)c2ccc3c(c2)N(Cc2cccc(Cl)c2)C(=O)c2ccccc2S3(=O)=O)CC1 (configuration not stated)	/	/	/	/	/	-8%
COc1ccc(NC(=O)c2cnc(SCC(=O)Nc3nc4ccc(C)cc4s3)n(C)c2=O)cc1	/	/	/	/	/	-3%
O=C(O)c1cccc(SSc2cccc(C(=O)O)c2)c1	/	21%[9.22 µM]	-5%[7.66 µM]	/	/	/
Cc1ccc(N(CC(C)C)S(=O)(=O)c2nnc(NC(=O)c3cccs3)s2)cc1	/	/	/	/	/	-19%
COC(=O)C1(Cc2ccccc2)C=C2C(=C(c3ccccc3)C(=O)C2C)CN1 (configuration not stated)	/	-9%	-2%	/	/	/
Cc1cc(-c2nnc(CSc3nnc(NC(=O)c4ccc(C(C)(C)C)cc4)s3)o2)ccc1[N+](=O)[O-]	?	/	/	2.5µM*	?	1.7µM*
S=c1nc(-c2ccc(Cl)cc2)[nH][nH]1	1%	/	/	2%	-6%	0%
O=C1SC(SCc2ccccc2)=N/C1=C\c1ccco1	/	-17%	1%	/	/	-18%
Cc1cccn2c(N)c(-c3ccccc3)nc12	?	27%	-19%	?	3.5µM*	11µM*
CSc1ccc(/C=N/Nc2cccc(C(=O)O)c2)cc1	0.073µM*	0.25µM*	-2%	?	0.089µM*	0.076µM*
CN(C)CCCNC(=O)/C(=N\O)c1ccccc1	2%	-7%	-2%	-2%	9%	6%
SMILES	ELG1 genotox	SMN2 splice up	Luc counter	NPC1 prom act	Rab9 promoter act	FLuc modulator
O=C(CN1C(=O)c2ccccc2S1(=O)=O)c1ccccc1F	5%	/	/	?	?	11µM*
c1cncc(-c2nnc3sc(-c4ccco4)nn23)c1	-3%	-19%	-1%	-6%	1%	2%
N/C(=N\OC(=O)c1ccccc1[N+](=O)[O-])c1ccccn1	?	-5%	-5%	1.8µM*	1.6µM*	2.1µM*
CC1CCCCN1C(=O)CSc1c2c(nc3cc(Cl)ccc13)CCCC2 (configuration not stated)	/	-33%	/	/	/	-2%
CCCN1C(=O)/C(=C2\SC(N3CCCCC3)=NC2=O)c2ccccc21	10%	19%	-11%	1.3µM*	2.8µM*	2.1µM*
Cc1cc(Nc2ccccc2)n(C(=O)c2ccccc2)n1	?	-13%	21%	10%	28%	12µM*
Cc1oc(-c2ccc(C(=O)NCc3cccc(F)c3)cc2)nc1COc1ccccc1	/	/	/	/	/	1%
CC(=O)c1cccc(NC(=O)c2nc3ccccc3n(C)c2=O)c1	/	23%	/	/	/	3.8µM*
Cc1occc1C(=O)N/N=C/C(Br)=C\c1ccccc1	?	/	/	2.5µM*	0.89µM*	2.1µM*
Nc1nn(-c2cccc(F)n2)cc1-c1ccc(Cl)cc1	1.2µM*	18µM*	-7%	2.5µM*	0.45µM*	0.95µM*
CSCC[C@H](NC(=O)Cc1c(C)c2cc3c4c(oc3cc2oc1=O)CCCC4)C(=O)O	2%	/	/	0%	1%	11µM*
CCN1C(=NCCN2CCOCC2)N[C@@H](CCc2ccccc2)C(C(=O)OC)=C1C	/	/	/	0%	-9%	-1%
Cc1ccc(C2CC(=O)Oc3cc(C)c(Cl)c(C)c32)cc1 (configuration not stated)	/	/	-2%[39.9 µM]	/	/	/
COc1ccccc1N1CCN(C(=O)CNC(=O)c2cn(-c3ccccc3OC)c(=O)c3ccccc23)CC1	7%	9%	-1%	7%	22%	6.7µM*
C#CCCCCCCCCCCCC(=O)CC(O)COC(C)=O (configuration not stated)	/	1%	1%	/	/	/
C#CCCOC(=O)N1C2=NC(C(=O)OC)=C(C(=O)OC)[C@@H]3N(CC#CC)c4ccccc4[C@]23C[C@H]1C(=O)OC	/	-9%[9.22 µM]	-6%[7.66 µM]	/	/	/
c1csc(-c2nc(CN3CCSCC3)cs2)c1	2.6µM*	/	/	?	0.4µM*	2.4µM*
CC1CCCCN1c1nc(-c2ccc(C(C)(C)C)cc2)nc2ccccc12 (configuration not stated)	/	383%	/	/	/	3.4µM*
Cc1cc(NCCCn2ccnc2)n2ncc(-c3ccccc3)c2n1	0.29µM*	-38%	-14%	0.4µM*	0.11µM*	0.34µM*
COc1cc(/C=C/C(=O)c2ccc(Cl)s2)cc(OC)c1O	-2%	-26%	2%	-2%	-4%	?
N#Cc1ccc(OC(=O)c2ccc(N=C(N)N)cc2)cc1	/	12%[9.22 µM]	-6%[7.66 µM]	/	/	/
COc1ccccc1NC(=O)/C=C/c1ccc2c(c1)OCO2	13%	11µM*	-15%	28%	?	6.7µM*
c1ccc(-n2cnnc2SCc2nc3ccccc3s2)cc1	?	-17%	-6%	3%	29%	17µM*
S=C(Nc1ccc2cn[nH]c2c1)Nc1ccc2cn[nH]c2c1	/	-8%[9.22 µM]	-5%[7.66 µM]	/	/	/
Cc1cccc(-c2nc(SCCCOc3ccccc3Cl)n3[nH]c(=O)cc3n2)c1	/	/	/	/	/	6.7µM*
COc1ccccc1N=Cc1c(C)[nH]n(-c2ccc(C)cc2C)c1=O	-4%	/	-3%	-1%	-4%	0%
Cc1cccc(-c2nc(N)nc(N)n2)c1	?	/	/	21%	?	?
OC(COCC1COc2ccccc2O1)CN1CCN(c2ccccc2F)CC1 (configuration not stated)	-3%	-17%	4%	-5%	0%	-1%
O=C(COC(=O)c1ncc(Cl)c(Cl)c1Cl)c1ccc(Cl)s1	1%	17%	-3%	10%	4%	12µM*
